# Test results taken from PubChem BioAssay (Tox21).
# Inconclusive results are not listed. A number with no mark means an inactive call. Active and inactive are the calls of the source. Calls follow the shape of the dose curve; as a rule, active = well fitted activation curve with a large enough effect; inconclusive = small, poorly fitted or top-dose-only effect; inactive = flat fitted curve, though single readings scatter. Positions of bridges follow the written chain, without caps; N, C: chain ends. Non-standard residues stand in square brackets, D forms with d. Residues, ends and D or L forms follow the SMILES beside them. *: point of attachment. Dab(CH2SO3H) = N[C@@H](CCNCS(=O)(=O)O)C(=O)O; X3 = CC[C@@H](C)CCCCC(=O)*; Dab = NCC[C@H](N)C(=O)O
# Assay: qHTS assay to identify small molecule phospholipidosis (PLD) inducers (AID 1259344)
# Conditions: HepG2 phospholipidosis, LipidTOX Red imaging, 24 h; series mostly up to 38.3 µM; PLD induction: at the top concentration
# Method in brief: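 Fluorescent phospholipid staining (LipidTOX Red) measured by automated microscopy in fixed HepG2 cells after 24 h treatment; nuclei counterstained with Hoechst 33342; amiodarone as reference inducer.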
# % is scaled to controls: 0 for no effect and ±100 for the full control effect.
Compound,PLD induction,Potency
N=C(N)c1ccc(/C=C/c2ccc(C(=N)N)cc2O)cc1,3.81%,–
COc1ccc([C@@H]2CC(=O)c3c(O)cc(O[C@@H]4O[C@H](CO[C@@H]5O[C@@H](C)[C@H](O)[C@@H](O)[C@H]5O)[C@@H](O)[C@H](O)[C@H]4O)cc3O2)cc1O,-0.0576% [at 15.5 µM],–
CO[C@H]1C[C@H](O[C@H]2[C@H](C)[C@@H](O[C@@H]3O[C@H](C)C[C@H](N(C)C)[C@H]3O)[C@@H](C)C[C@]3(CO3)C(=O)[C@H](C)[C@@H](O)[C@@H](C)[C@@H](C)OC(=O)[C@@H]2C)O[C@@H](C)[C@@H]1O,0.285% [at 15.5 µM],–
CC[C@@H](C)CCCCC(=O)N[C@@H](CCNCS(=O)(=O)O)C(=O)N[C@H](C(=O)N[C@@H](CCNCS(=O)(=O)O)C(=O)N[C@H]1CCNC(=O)[C@H]([C@@H](C)O)NC(=O)[C@H](CCNCS(=O)(=O)O)NC(=O)[C@H](CCNCS(=O)(=O)O)NC(=O)[C@H](CC(C)C)NC(=O)[C@@H](CC(C)C)NC(=O)[C@H](CCNCS(=O)(=O)O)NC1=O)[C@@H](C)O (X3-[Dab(CH2SO3H)]T[Dab(CH2SO3H)][Dab][Dab(CH2SO3H)][dL]L[Dab(CH2SO3H)][Dab(CH2SO3H)]T; lactam 4-C),19.3%,–
CC12CCC(C1)C(C)(C)C2=O (centres undefined),-0.681%,–
CC(C)Cc1ccc([C@H](C)C(=O)O)cc1,-6.28%,–
CC(C)CCC[C@@H](C)[C@H]1CC[C@H]2[C@@H]3CC[C@@H]4C[C@H](O)CC[C@]4(C)[C@H]3CC[C@]12C,0.594%,–
CCN1\C(=C/C=C/C=C/c2sc3ccccc3[n+]2CC)Sc2ccccc21,–,inactive
C[S+](C)CCC(N)C(=O)O (centres undefined),0.427%,–
NCC[C@H](O)C(=O)N[C@@H]1C[C@H](N)[C@@H](O[C@H]2O[C@H](CN)CC[C@H]2N)[C@H](O)[C@H]1O[C@H]1O[C@H](CO)[C@@H](O)[C@H](N)[C@H]1O,0.0613%,–
COc1ccc(/C=C/C(=O)O)cc1,2.97%,–
CC1(C)S[C@@H]2[C@H](N3C(=O)C(c4ccccc4)NC3(C)C)C(=O)N2[C@H]1C(=O)O (some centres undefined),2.57%,–
c1ccc2c(c1)OCC(CN1CCCCC1)O2 (centres undefined),-0.257%,–
Oc1ccc(Cl)c2c1CCC2,-0.3%,–
CCC[C@@H]1C[C@@H](C(=O)N[C@@H]([C@H]2O[C@H](SC)[C@H](OP(=O)(O)O)[C@@H](O)[C@H]2O)[C@H](C)Cl)N(C)C1,–,inactive
N=C(N)n1cccn1,-0.953%,–
CC(=NCc1ccccc1)c1ccccc1O,-0.47%,–

Compound,PLD induction,Potency
CC(C)(C)C(=O)OCC(=O)[C@H]1CC[C@H]2[C@@H]3CCC4=CC(=O)CC[C@]4(C)[C@H]3CC[C@]12C,-0.848%,–
CCCCCCCCCC(=O)NO,–,inactive
O=C(O)[C@@H]1C[C@H](CP(=O)(O)O)CCN1,-1.06%,–
CC1(C)S[C@@H]2[C@H](NC(=O)[C@@H](NC(=O)N3CCNC3=O)c3ccccc3)C(=O)N2[C@H]1C(=O)O,-1.33% [at 15.5 µM],–
CC(=O)OCC1=C(C(=O)O)N2C(=O)[C@@H](NC(=O)Cc3ccccc3)[C@H]2SC1,-0.556%,–
O=C(Cn1cnnn1)N[C@@H]1C(=O)N2C(C(=O)O)=C(CSc3nncs3)CS[C@H]12,–,inactive
COC(=O)[C@H]1[C@H]2C[C@H]3c4[nH]c5ccccc5c4CCN3C[C@H]2CC[C@@H]1O,0.218%,–
NCCCC[C@H](NC(=O)[C@@H]1CCCN1C(=O)[C@@H]1CSSC[C@H](N)C(=O)N[C@@H](Cc2ccc(O)cc2)C(=O)N[C@@H](Cc2ccccc2)C(=O)N[C@@H](CCC(N)=O)C(=O)N[C@@H](CC(N)=O)C(=O)N1)C(=O)NCC(N)=O,–,inactive
CSCCC(N)C(=O)O (centres undefined),-0.419%,–
CC/C=C\C/C=C\C/C=C\C/C=C\C/C=C\C/C=C\CCC(=O)O,0.107%,–
N[C@@H](Cc1ccc(O)c(O)c1)C(=O)O,8.4%,–
C[S+](CC[C@H](N)C(=O)O)C[C@H]1O[C@@H](n2cnc3c(N)ncnc32)[C@H](O)[C@@H]1O (some centres undefined),–,inactive
C=CC(N)CCC(=O)O (centres undefined),1.01%,–
c1ccc(-n2cnnn2)cc1,-0.359%,–
O=C(O)c1ccccn1,2.09%,–
CN(C)CCC(O)(c1ccccc1)c1ccccc1Cl (centres undefined),4.15%,–
CC1(C)C[C@@H]1C(=O)N/C(=C\CCCCSC[C@H](N)C(=O)O)C(=O)O,–,inactive
